Test in all cases: DAPPL (digital affinity profiling via proximity ligation, sequencing); 10 mM Tris-HCl pH 7.5, 50 mM NaCl, 1 mM DTT, 4% glycerol, room temperature, 30 min; GST-TFs on glutathione beads, 16-mer random dsDNA library, 0.1% formaldehyde crosslink after washing; high values mean tight binding
One test deals with T1, FEV (Homo sapiens, UniProt Q99581 1-238).
T1 sequence: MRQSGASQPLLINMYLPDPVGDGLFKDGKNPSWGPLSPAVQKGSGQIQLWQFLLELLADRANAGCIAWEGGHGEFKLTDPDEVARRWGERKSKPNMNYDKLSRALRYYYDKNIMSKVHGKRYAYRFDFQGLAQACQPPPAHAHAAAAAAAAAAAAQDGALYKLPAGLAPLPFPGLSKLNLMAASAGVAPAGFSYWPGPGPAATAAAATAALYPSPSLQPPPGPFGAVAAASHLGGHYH
As to conditions: protein: recombinant; tags: N-terminal GST; dsDNA, one strand shown. The gist of the method:
(§1)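 In yeast, human transcription factors were expressed with a GST fusion, then pulled down on glutathione beads and given DNA barcodes. Pooled with a tag-only sample, they were exposed to 200 nmole of a 16-mer random double-stranded DNA library (Tris/NaCl/DTT/glycerol buffer, room temperature, 30 min), washed, crosslinked with 0.1% formaldehyde, proximity-ligated using BsaI/T4 ligase for 1 h at 37 °C, PCR-amplified and read on an Illumina NextSeq500. Each hexamer's frequency of reads for a factor, divided by the matching frequency for the tag-only sample, gives the binding signal.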

Another test concerns the target ETV5 (Homo sapiens, UniProt P41161 1-510). The note with it: protein: recombinant; tags: N-terminal GST; dsDNA, one strand shown. The gist of the method:
as §1

The next test concerns the target HSF1 (Homo sapiens, UniProt Q00613 1-529). As to conditions: protein: recombinant; tags: N-terminal GST; chain copies: 3; dsDNA, one strand shown. The essentials:
as §1

A further test concerns the target T2, SPIC (Homo sapiens, UniProt Q8N5J4 1-248).
T2 sequence: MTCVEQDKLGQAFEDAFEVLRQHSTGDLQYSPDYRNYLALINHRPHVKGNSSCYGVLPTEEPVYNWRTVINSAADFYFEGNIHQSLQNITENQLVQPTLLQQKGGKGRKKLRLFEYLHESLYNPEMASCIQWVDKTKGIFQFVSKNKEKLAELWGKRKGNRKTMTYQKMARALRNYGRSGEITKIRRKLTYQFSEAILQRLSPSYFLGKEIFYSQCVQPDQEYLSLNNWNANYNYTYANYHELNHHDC
As to conditions: protein: recombinant; tags: N-terminal GST; dsDNA, one strand shown. The gist of the method:
as §1

A further test concerns the target ELF4 (Homo sapiens, UniProt Q99607 1-663). The note with it: protein: recombinant; tags: N-terminal GST; dsDNA, one strand shown. The essentials: as §1
The target of another test is T3, ELK4 (Homo sapiens, UniProt P28324-2 1-405).
T3 sequence: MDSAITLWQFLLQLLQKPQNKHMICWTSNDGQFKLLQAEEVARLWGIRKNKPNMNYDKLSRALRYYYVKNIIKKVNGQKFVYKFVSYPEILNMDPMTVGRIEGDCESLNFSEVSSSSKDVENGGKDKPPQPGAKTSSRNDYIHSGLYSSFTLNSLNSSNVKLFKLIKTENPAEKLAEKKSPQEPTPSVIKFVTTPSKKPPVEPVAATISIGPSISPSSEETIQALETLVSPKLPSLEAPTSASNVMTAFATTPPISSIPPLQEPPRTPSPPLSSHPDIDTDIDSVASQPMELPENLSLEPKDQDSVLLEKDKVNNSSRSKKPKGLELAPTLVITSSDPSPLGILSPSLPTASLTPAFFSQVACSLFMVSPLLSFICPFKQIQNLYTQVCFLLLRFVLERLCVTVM
As to conditions: protein: recombinant; tags: N-terminal GST; dsDNA, one strand shown. The gist of the method: as §1

For another test, the target named is T4, ETV2 (Homo sapiens, UniProt O00321 1-342).
T4 sequence: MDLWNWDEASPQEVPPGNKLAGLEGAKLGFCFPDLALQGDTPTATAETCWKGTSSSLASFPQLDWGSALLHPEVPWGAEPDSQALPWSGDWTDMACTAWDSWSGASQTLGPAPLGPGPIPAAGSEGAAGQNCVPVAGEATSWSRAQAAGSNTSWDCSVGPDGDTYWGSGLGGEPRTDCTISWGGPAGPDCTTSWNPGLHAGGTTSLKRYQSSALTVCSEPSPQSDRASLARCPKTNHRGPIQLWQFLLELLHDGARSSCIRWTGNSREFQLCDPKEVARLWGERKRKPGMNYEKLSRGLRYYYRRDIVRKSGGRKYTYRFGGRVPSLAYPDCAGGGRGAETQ
The note with it: protein: recombinant; tags: N-terminal GST; dsDNA, one strand shown. The gist of the method: as §1

The target of another test is T5, ELF3 (Homo sapiens, UniProt P78545 1-371).
T5 sequence: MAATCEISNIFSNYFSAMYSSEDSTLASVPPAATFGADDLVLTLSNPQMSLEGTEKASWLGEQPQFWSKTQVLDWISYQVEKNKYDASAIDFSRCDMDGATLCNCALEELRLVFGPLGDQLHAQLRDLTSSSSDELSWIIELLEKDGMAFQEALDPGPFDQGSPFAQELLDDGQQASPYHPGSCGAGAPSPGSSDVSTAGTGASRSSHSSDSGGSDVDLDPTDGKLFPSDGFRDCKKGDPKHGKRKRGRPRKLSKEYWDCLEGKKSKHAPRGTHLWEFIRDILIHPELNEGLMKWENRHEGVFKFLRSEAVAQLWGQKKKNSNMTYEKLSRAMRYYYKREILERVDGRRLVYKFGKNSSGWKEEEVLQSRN
The note with it: protein: recombinant; tags: N-terminal GST; dsDNA, one strand shown. The gist of the method:
as §1

Another test addresses CRX (Homo sapiens, UniProt O43186 1-299). As to conditions: protein: recombinant; tags: N-terminal GST; dsDNA, one strand shown. The essentials: as §1
For the next test, the target named is ETV1 (Homo sapiens, UniProt P50549 1-477). The note with it: protein: recombinant; tags: N-terminal GST; dsDNA, one strand shown. The gist of the method:
as §1

A further test deals with T6, ERF (Homo sapiens, UniProt P50548 1-548).
T6 sequence: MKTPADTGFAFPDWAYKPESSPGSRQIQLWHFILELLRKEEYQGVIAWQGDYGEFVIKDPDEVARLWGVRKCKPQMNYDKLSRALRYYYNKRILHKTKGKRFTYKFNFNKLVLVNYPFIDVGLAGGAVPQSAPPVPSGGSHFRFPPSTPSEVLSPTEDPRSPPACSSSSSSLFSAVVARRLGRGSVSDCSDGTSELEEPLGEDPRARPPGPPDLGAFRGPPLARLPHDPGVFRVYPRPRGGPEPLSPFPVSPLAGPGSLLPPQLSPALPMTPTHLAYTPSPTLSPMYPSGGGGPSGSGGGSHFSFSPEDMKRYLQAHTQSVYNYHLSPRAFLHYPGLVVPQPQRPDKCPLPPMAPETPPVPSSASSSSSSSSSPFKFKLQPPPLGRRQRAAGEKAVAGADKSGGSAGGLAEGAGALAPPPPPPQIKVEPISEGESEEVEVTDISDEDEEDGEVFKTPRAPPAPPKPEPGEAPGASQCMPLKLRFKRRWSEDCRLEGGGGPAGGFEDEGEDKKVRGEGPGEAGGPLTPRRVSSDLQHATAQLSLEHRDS
The note with it: protein: recombinant; tags: N-terminal GST; dsDNA, one strand shown. The essentials:
as §1

The next test has as its target T7, ETV3L (Homo sapiens, UniProt Q6ZN32 1-361).
T7 sequence: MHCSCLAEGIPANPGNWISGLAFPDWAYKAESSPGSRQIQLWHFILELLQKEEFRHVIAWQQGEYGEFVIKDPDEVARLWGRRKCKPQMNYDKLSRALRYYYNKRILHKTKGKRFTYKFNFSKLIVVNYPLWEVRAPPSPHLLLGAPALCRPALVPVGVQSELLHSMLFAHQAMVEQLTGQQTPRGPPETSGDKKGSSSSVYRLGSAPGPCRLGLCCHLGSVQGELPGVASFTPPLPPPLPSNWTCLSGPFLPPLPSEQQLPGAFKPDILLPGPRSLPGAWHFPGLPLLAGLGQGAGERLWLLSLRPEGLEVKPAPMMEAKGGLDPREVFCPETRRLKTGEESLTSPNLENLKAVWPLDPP
As to conditions: protein: recombinant; tags: N-terminal GST; dsDNA, one strand shown. The gist of the method:
as §1

The target in a further test is T8, ETS2 (Homo sapiens, UniProt P15036 1-469).
T8 sequence: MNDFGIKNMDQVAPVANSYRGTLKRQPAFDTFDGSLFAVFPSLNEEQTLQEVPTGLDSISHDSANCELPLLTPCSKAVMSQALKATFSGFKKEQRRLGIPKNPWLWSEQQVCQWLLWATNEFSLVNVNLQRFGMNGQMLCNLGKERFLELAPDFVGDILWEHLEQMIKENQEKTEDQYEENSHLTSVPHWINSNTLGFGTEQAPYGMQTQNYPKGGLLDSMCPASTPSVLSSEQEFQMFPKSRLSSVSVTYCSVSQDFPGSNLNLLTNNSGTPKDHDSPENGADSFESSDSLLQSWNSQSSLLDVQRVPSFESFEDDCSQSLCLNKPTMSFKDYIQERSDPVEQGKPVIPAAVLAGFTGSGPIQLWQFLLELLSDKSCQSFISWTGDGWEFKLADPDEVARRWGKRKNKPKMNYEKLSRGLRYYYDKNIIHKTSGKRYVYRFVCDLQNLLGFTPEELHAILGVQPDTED
The note with it: protein: recombinant; tags: N-terminal GST; dsDNA, one strand shown. The gist of the method: as §1

A further test addresses T9, SPDEF (Homo sapiens, UniProt O95238 1-335).
T9 sequence: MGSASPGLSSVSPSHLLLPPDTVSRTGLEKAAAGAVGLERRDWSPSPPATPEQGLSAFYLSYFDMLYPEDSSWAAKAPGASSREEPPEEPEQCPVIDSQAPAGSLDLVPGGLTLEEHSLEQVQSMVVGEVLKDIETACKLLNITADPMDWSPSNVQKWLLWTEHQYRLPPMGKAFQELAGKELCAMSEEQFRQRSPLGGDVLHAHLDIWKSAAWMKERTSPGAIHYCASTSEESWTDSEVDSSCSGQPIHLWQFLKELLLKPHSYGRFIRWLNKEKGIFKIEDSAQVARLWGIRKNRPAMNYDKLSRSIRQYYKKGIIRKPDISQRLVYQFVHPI
As to conditions: protein: recombinant; tags: N-terminal GST; dsDNA, one strand shown. The gist of the method:
as §1

For another test, the target named is T10, ETV7 (Homo sapiens, UniProt Q9Y603 1-341).
T10 sequence: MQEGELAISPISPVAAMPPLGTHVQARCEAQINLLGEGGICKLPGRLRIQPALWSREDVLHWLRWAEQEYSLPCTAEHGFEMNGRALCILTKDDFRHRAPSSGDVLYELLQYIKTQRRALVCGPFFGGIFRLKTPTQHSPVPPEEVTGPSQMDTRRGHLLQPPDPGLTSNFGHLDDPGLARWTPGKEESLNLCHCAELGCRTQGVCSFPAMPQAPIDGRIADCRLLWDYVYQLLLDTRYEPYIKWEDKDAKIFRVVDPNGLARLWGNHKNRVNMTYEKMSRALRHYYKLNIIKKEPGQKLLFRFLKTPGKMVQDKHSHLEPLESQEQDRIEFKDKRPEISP
As to conditions: protein: recombinant; tags: N-terminal GST; dsDNA, one strand shown. The essentials:
as §1

A further test concerns the target T11, ELF5 (Homo sapiens, UniProt Q9UKW6-2 1-255).
T11 sequence: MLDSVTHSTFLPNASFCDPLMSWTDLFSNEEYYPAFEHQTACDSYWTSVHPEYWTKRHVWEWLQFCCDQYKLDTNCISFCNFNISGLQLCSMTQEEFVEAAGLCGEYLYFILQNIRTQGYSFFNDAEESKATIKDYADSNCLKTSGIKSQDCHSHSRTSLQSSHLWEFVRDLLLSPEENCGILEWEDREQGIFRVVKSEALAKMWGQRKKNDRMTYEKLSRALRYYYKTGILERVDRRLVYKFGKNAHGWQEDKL
The note with it: protein: recombinant; tags: N-terminal GST; dsDNA, one strand shown. The essentials: as §1

A further test has as its target T12, ETV3 (Homo sapiens, UniProt P41162-2 1-143).
T12 sequence: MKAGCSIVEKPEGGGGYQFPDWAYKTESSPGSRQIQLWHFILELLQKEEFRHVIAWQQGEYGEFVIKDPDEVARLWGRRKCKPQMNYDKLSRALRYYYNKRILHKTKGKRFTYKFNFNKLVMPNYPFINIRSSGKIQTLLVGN
The note with it: protein: recombinant; tags: N-terminal GST; dsDNA, one strand shown. The essentials:
as §1

For a further test, the target named is ETV6 (Homo sapiens, UniProt P41212 1-452). The note with it: protein: recombinant; tags: N-terminal GST; dsDNA, one strand shown. The gist of the method:
as §1

HSF1, sequence (Q00613 whole entry): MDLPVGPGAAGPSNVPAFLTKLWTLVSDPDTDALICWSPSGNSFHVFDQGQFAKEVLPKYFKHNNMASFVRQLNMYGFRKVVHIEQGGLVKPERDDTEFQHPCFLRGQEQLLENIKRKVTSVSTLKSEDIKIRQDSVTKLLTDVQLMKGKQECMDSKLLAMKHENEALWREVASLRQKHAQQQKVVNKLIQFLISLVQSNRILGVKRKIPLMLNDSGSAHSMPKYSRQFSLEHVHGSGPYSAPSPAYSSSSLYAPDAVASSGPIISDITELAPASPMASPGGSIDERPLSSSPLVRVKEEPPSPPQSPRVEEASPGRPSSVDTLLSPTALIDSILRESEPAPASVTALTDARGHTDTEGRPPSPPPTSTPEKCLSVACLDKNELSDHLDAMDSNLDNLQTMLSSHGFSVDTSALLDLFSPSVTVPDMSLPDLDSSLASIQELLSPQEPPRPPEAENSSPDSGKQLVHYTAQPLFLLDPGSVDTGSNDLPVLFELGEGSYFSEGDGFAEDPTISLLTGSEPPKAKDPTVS
ETV1, sequence (P50549 whole entry): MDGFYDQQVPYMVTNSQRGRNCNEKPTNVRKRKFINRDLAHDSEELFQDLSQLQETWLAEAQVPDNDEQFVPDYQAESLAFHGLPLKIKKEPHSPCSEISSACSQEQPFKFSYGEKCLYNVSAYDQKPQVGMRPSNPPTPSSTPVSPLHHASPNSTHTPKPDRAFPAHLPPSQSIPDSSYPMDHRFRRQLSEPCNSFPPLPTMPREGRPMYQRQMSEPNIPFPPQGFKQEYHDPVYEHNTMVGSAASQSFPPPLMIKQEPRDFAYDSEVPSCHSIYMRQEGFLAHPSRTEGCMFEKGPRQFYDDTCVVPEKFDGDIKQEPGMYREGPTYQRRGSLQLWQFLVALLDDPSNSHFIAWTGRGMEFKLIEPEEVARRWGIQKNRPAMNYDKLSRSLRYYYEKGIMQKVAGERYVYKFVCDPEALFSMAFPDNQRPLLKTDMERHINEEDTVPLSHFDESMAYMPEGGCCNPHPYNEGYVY
ETV5, sequence (P41161 whole entry): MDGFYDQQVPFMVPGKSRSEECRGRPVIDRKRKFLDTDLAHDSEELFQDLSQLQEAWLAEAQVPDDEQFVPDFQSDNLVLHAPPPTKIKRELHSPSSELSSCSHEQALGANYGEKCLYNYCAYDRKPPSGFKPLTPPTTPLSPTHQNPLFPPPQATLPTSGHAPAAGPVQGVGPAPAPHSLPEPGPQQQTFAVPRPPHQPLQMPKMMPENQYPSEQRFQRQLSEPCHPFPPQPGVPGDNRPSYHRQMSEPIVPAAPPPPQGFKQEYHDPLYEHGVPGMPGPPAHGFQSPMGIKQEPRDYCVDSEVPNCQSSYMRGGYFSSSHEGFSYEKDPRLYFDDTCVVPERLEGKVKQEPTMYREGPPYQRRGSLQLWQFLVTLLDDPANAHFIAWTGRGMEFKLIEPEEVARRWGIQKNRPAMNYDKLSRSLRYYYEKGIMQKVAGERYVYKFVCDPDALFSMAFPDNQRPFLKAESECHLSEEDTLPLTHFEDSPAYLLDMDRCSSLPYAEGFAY
ETV6, sequence (P41212 whole entry): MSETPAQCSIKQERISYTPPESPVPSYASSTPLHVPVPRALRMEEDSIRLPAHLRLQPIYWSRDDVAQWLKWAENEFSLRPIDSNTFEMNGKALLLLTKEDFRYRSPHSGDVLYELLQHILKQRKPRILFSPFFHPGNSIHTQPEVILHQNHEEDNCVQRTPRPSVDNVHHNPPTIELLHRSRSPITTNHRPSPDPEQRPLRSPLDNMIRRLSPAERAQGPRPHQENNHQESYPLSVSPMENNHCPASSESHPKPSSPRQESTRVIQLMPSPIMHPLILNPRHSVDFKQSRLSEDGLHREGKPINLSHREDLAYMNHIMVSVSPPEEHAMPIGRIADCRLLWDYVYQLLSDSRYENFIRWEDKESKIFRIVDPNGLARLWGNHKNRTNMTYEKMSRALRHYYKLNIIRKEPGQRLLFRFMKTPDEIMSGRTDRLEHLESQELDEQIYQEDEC
ELF4, sequence (Q99607 whole entry): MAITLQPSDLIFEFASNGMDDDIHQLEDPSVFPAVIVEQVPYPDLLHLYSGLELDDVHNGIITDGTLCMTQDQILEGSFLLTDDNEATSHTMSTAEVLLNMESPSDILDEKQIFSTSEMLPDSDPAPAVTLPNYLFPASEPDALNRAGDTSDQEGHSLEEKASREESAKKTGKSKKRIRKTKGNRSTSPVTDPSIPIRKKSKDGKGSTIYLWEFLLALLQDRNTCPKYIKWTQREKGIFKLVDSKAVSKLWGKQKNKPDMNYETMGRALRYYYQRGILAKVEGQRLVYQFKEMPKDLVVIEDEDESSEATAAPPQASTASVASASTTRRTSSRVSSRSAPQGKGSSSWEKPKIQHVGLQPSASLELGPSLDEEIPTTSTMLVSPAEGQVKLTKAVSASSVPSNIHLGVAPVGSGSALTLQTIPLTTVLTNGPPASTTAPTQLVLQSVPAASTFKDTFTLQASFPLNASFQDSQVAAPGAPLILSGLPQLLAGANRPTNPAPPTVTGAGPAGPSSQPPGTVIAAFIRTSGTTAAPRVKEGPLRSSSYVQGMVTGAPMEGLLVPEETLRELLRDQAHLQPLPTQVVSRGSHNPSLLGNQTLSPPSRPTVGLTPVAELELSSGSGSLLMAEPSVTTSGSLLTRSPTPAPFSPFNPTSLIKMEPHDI
CRX, sequence (O43186 whole entry): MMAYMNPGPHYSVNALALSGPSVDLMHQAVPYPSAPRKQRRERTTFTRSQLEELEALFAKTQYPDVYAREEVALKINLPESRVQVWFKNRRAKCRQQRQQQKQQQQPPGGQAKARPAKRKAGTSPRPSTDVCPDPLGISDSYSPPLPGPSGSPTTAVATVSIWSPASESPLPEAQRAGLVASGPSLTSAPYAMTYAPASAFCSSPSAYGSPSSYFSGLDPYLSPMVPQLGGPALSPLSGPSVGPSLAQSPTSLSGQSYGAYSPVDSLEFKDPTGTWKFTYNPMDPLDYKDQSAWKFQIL

Consider TGTTTC, for which the binding signal with FEV is 1.97 fold enrichment (6-mer frequency, TF over GST control); with ETV5 it was 1.83 fold enrichment (6-mer frequency, TF over GST control); in the test with HSF1 it was 1.43 fold enrichment (6-mer frequency, TF over GST control); with SPIC, 1.49 fold enrichment (6-mer frequency, TF over GST control); with ELF4, 1.73 fold enrichment (6-mer frequency, TF over GST control); in the test with ELK4, 1.55 fold enrichment (6-mer frequency, TF over GST control). Moreover, the binding signal was 1.69 fold enrichment (6-mer frequency, TF over GST control) with ETV2; 1.68 fold enrichment (6-mer frequency, TF over GST control) with ELF3; 1.17 fold enrichment (6-mer frequency, TF over GST control) in the test with CRX; 1.84 fold enrichment (6-mer frequency, TF over GST control) in the test with ETV1; 1.86 fold enrichment (6-mer frequency, TF over GST control) with ERF; 1.84 fold enrichment (6-mer frequency, TF over GST control) with ETV3L. For the same sequence, the binding signal in the test with ETS2 was 1.79 fold enrichment (6-mer frequency, TF over GST control); in the test with SPDEF, 1.81 fold enrichment (6-mer frequency, TF over GST control); with ETV7, 1.89 fold enrichment (6-mer frequency, TF over GST control); with ELF5, 2.08 fold enrichment (6-mer frequency, TF over GST control); with ETV3, 1.83 fold enrichment (6-mer frequency, TF over GST control); in the test with ETV6, 1.95 fold enrichment (6-mer frequency, TF over GST control).

The values above are taken from paper PMC7862700, “An all-to-all approach to the identification of sequence-specific readers for epigenetic DNA modifications on cytosine”.
